Screening data (PubChem)
This is a sample that favours compounds with a hit; in the whole collection about 7.3% have one here.
NPC1 promoter act: qHTS Assay for NPC1 Promoter Activators; 2.4% of 320,000 active; Potency, µM (series often up to 9.22 µM), most hits filed as activators; Huh7 NPC1 promoter luciferase reporter, 24 h; note: nearly all actives have a fitted effect of over 60% in size
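Quantitative HTS used a cell-based reporter: Huh7 cells stably bearing the NPC1 promoter upstream of luciferase were treated with compounds for 24 h, and promoter activation was read as luminescence.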
ELG1 genotox: qHTS screen for small molecules that induce genotoxicity in human embryonic kidney (HEK293T) cells expressing luciferase-tagged ELG1. HEK293T ELG1-luciferase reporter, luminescence, 16 h. Potency, µM (top dose mostly 46 µM), hits mostly activators. 1.3% of 330,000 active. AID 504466, 2011; note: nearly all actives have a fitted effect of over 60% in size
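Quantitative HTS format in 1536-well plates. HEK293T ELG1-luciferase reporter cells receive test compound and are incubated 16 hr at 37 °C, 5% CO2; ONE-Glo added, 30 min room temperature, then luminescence read.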
SMN2 splice up: qHTS Assay for Enhancers of SMN2 Splice Variant Expression; HEK293 SMN2-luciferase splicing reporter, luminescence, 30-36 h; Potency, µM (top dose mostly 46.1 µM), hits mostly activators; 2.8% of 210,000 active; note: nearly all actives have a fitted effect of over 55% in size
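HEK293 cells carry an SMN2 minigene-luciferase reporter in which exon 7 inclusion puts luciferase in frame. Cells were seeded at 2000 cells/well, attached for 10-12 hours, then exposed to compounds for 30-36 hours at 37C before ONE-Glo luminescence.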
Rab9 prom act: qHTS Assay for Rab9 Promoter Activators; Huh7 Rab9 promoter-luciferase reporter, luminescence, 24 h; Potency, µM (titrated, usually from 9.22 µM), hits mostly activators; 2.8% of 320,000 active; note: nearly all actives have a fitted effect of over 60% in size
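Luminescence read-out: Huh7 cells stably expressing Rab9-luciferase, treated 24 h with compound at 37 °C, then lysed with luciferase reagent for 10 min at ambient before reading.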
FLuc modulator: qHTS profiling assay for firefly luciferase inhibitor/activator using purifed enzyme and Km concentrations of substrates (counterscreen for miR-21 project); Luciferin 4-monooxygenase (Photinus pyralis), P08659; purified FLuc, Km substrates, luminescence inhibition; Potency, µM (titrated, usually from 57.5 µM), hits mostly inhibitors; 6.9% of 360,000 active; note: nearly all actives have a fitted effect of over 55% in size
Target sequence (P08659 whole entry, looked up): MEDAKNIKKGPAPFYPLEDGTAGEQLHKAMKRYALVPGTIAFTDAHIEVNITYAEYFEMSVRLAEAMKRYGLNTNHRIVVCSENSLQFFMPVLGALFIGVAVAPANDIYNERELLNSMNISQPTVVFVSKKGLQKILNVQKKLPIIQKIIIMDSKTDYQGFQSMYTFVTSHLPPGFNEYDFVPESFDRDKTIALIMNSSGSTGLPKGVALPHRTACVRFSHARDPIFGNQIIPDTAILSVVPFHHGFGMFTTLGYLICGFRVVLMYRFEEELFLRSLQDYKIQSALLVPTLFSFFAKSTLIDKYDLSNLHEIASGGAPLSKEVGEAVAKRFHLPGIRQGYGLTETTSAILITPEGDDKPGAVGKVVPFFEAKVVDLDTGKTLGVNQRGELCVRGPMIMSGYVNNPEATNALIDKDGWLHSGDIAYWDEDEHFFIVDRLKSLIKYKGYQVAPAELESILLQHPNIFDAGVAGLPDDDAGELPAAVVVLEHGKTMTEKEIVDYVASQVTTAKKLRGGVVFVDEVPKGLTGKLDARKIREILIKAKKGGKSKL
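Biochemical qHTS of compounds, final roughly 60 µM downward over six points, against 10 nM purified firefly luciferase using Km concentrations of substrates (10 uM D-luciferin, 10 uM ATP) in Tris acetate pH 7.5 buffer; luminescence output.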
uPA surface inh: qHTS for Inhibitors of Cell Surface uPA Generation. 0.31% of 330,000 active. Potency, µM (top dose mostly 38.3 µM), actives largely listed as inhibitors. cell surface uPA generation assay, qHTS. AID 540303, 2011; active = well fitted inhibition curve with a large enough effect; inconclusive = small, poorly fitted or top-dose-only effect; inactive = no such curve, though single readings can be large or run the other way; tested in mouse RAW 264.7 cells; note: nearly all actives have a fitted effect of over 55% in size
Each line names hits and unclear results; the compound was inactive in the other large screens. Unless noted, calls come from the whole dose curve; as a rule, active = well fitted curve in the direction sought with a large enough effect; inconclusive = small, poorly fitted or top-dose-only effect, or another doubt; inactive = no such curve, though single readings can be large; an effect the other way counts as inactive or inconclusive.

Nc1nnc(CC(=O)N/N=C/c2cccc(OCCOc3ccccc3)c2)s1	NPC1 promoter act inconclusive, SMN2 splice up 10µM, Rab9 prom act 3.16µM
O=C(Nc1ccc(F)cc1F)NC1CCCCCCC1	NPC1 promoter act inconclusive, ELG1 genotox inconclusive, Rab9 prom act inconclusive, FLuc modulator 12µM (no result: SMN2 splice up)
Cc1cc(C(=O)NNC(=O)Nc2ccc(Cl)cc2)no1	none (no result: SMN2 splice up)
Cc1ccnc(Nc2nc(-c3ccc(O)c(O)c3)cs2)c1	NPC1 promoter act inconclusive, ELG1 genotox 5.8µM, FLuc modulator 6µM (no result: SMN2 splice up)
CC(C)n1nnnc1SCC(=O)c1ccc2c(c1)OCCO2	NPC1 promoter act 3.5µM, Rab9 prom act 3.5µM, FLuc modulator 4.8µM
Cc1cc(C(=O)N/N=C/C=C/c2ccccc2)n[nH]1	FLuc modulator inconclusive (no result: SMN2 splice up)
CC(C)CC(=O)Nc1ccc2oc(-c3cccnc3)nc2c1	NPC1 promoter act inconclusive, ELG1 genotox inconclusive, SMN2 splice up inconclusive, Rab9 prom act inconclusive, FLuc modulator 13µM, uPA surface inh inconclusive
Cc1ccc(-c2nc(CN(C)Cc3ccc4nccnc4c3)c(C)o2)s1	none (no result: SMN2 splice up)
CCOc1ccc(-n2nnnc2SCC(=O)Nc2cccc(O)c2)cc1	uPA surface inh inconclusive (no result: SMN2 splice up)
CCC1CCCCN1C(=O)c1sc(-n2nc(C)c(Cc3ccccc3)c2C)nc1C (centres undefined)	none (no result: NPC1 promoter act, ELG1 genotox, SMN2 splice up, Rab9 prom act, uPA surface inh)
CSc1nc(-c2ccc(Cl)cc2)c(C#N)c(=O)n1C	none
COc1ccc(CC(=O)Nc2ccc(-c3cn4ccc(C)cc4n3)cc2)cc1	NPC1 promoter act inconclusive, ELG1 genotox 21µM, Rab9 prom act inconclusive, FLuc modulator inconclusive
Nc1c(-c2ccccc2)cnn1-c1ccc(C(=O)O)cc1	NPC1 promoter act inconclusive, ELG1 genotox inconclusive, SMN2 splice up 3.16µM, Rab9 prom act 0.316µM, FLuc modulator 1.69µM (no result: uPA surface inh)
Nc1nc2cc3ccccc3cc2[nH]c1=O	none (no result: SMN2 splice up)
O=C(CCCCCn1c(=O)[nH]c2ccsc2c1=O)NCc1ccccc1	none (no result: NPC1 promoter act, ELG1 genotox, Rab9 prom act, uPA surface inh)
Cn1nc(C(=O)N2CCCCC2)c2c1-c1ccccc1S(=O)(=O)C2	none (no result: SMN2 splice up)
COC(=O)c1ccccc1NC(=O)c1ccc(COc2ccccc2)o1	none (no result: NPC1 promoter act, ELG1 genotox, Rab9 prom act)
O=C(Nc1ccc2c(c1)OCCO2)NC1CCCCC1	NPC1 promoter act 0.63µM, ELG1 genotox 1.6µM, SMN2 splice up 10µM, Rab9 prom act 0.56µM, FLuc modulator 3.8µM
CC1CCCN(CCOc2ccc3ccccc3c2Br)C1 (centres undefined)	FLuc modulator 27µM
COc1ccc(C(=O)COC(=O)CCCC(=O)NC2CCCCC2)cc1	FLuc modulator inconclusive (no result: SMN2 splice up)
Cc1cc(N(CCO)CCO)ccc1N=Nc1cc(F)ccc1F	NPC1 promoter act inconclusive, ELG1 genotox inconclusive, SMN2 splice up inconclusive, Rab9 prom act inconclusive, FLuc modulator 24µM
C/C(=N\OC(=O)c1ccc(F)cc1)c1nccs1	FLuc modulator 0.67µM
Cc1ccc(S(=O)(=O)N2CCC(c3nnc(-c4cccc(C)c4)o3)CC2)cc1	FLuc modulator inconclusive (no result: NPC1 promoter act, ELG1 genotox, Rab9 prom act, uPA surface inh)
O=C(Oc1ccc(-n2cnnn2)cc1)c1ccccc1	none
Cc1cccc(NC(=O)c2cn(-c3ccccc3)nc2-c2ccccc2)c1	FLuc modulator 13µM
CC1Oc2ccccc2C(=O)N(CC(=O)c2ccc3c(c2)OCCO3)C1=O (centres undefined)	FLuc modulator 4.8µM (no result: SMN2 splice up)
O=C(Nc1ccc2oc(-c3cccnc3)nc2c1)c1ccc(Br)o1	none
CC(=O)Nc1ccc2c(c1)OCCOCCOc1cc(NC(C)=O)ccc1OCCO2	none (no result: SMN2 splice up)
NC(=Nc1ccccc1)NC(=O)c1nc(Cl)c(N)nc1N	NPC1 promoter act inconclusive, SMN2 splice up 14µM, Rab9 prom act inconclusive, uPA surface inh inconclusive (no result: ELG1 genotox, FLuc modulator)
CCOC(=O)c1c(N)sc(C(=O)OC)c1C	none
O=C(NCCc1ccccc1)c1cnc2n(c1=O)CCS2	NPC1 promoter act inconclusive, ELG1 genotox inconclusive, SMN2 splice up inconclusive, Rab9 prom act 2.2µM, FLuc modulator inconclusive (no result: uPA surface inh)
